Bioassay records deposited in PubChem BioAssay by National Center for Advancing Translational Sciences (NCATS).
AmpC inh no detg: AmpC beta-lactamase inhibition without detergent | AmpC nitrocefin hydrolysis, absorbance 480 nm, 0.0001% Triton | P00811 | AID 485341 | hit rate 0.52% among 330,000 | Potency, µM (top dose mostly 57.1 µM), without a hit: at the highest dose activity change, negative = inhibition, usual class: inhibitors;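 also: potency is read from the fitted curve at half-maximal effect; plate controls were no compound for no effect and no enzyme for full effect; nearly all actives have a fitted effect of over 20% in size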
Target sequence (P00811 whole entry, looked up): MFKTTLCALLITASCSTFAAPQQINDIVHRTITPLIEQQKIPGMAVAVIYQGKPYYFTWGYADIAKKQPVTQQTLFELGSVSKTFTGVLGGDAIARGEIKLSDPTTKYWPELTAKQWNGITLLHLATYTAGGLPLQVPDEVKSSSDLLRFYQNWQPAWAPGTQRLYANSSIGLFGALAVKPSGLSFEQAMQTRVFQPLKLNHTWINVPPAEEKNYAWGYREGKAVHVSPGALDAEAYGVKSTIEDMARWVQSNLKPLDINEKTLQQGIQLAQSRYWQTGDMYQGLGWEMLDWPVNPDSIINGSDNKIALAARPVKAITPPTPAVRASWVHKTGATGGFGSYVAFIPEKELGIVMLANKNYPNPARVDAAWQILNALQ
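AmpC (5.3 nM in the dispensed reagent) in 20 mM phosphate pH 7.0 with 0.01% (detergent screen) or 0.0001% Triton X-100 was preincubated with compounds for 15 min at room temperature. Nitrocefin was then added from an 800 uM solution, and hydrolysis was followed at 480 nm.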
SARS PLpro yeast: blocks SARS-CoV papain-like protease in a yeast assay; hit rate 0.19% among 330,000; Potency, µM (highest dose often 32.9 µM), for the others: at the top dose activity, positive = growth rescue, most hits filed as activators; S. cerevisiae expressing SARS-CoV PLpro, growth rescue; calls by dose curve; also: potency is read from the fitted curve at half-maximal effect; 0% is about no effect; nearly all actives have a fitted effect of over 55% in size
AmpC detergent: blocks E. coli AmpC beta-lactamase in detergent assay; AmpC hydrolysis of nitrocefin, absorbance 480 nm, 0.01% Triton; AID 485294; Potency, µM (top dose mostly 114 µM), for inactives: at the highest dose activity change, negative = inhibition, hits mostly inhibitors; hit rate 0.041% among 370,000;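 also: potency is read from the fitted curve at half-maximal effect; 0% = no-compound wells and -100% = no-enzyme wells; nearly all actives have a fitted effect of over 25% in size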
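20 mM phosphate pH 7.0 + 0.01% (detergent screen) or 0.0001% Triton X-100; 5.3 nM AmpC reagent; cpd preinc 15 min RT; nitrocefin (800 uM stock) to start; A480 q20 s × 4 min; Activity was normalised to no-enzyme and no-compound control wells.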
AMA1-RON2 inh: disrupts binding of P. falciparum AMA1 to RON2; Potency, µM (series often up to 58.2 µM), without a hit: top-dose activity change, negative = inhibition, actives largely listed as inhibitors; hit rate 0.2% among 360,000; AlphaScreen AMA1-biotinylated RON2 peptide binding;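 also: potency is read from the fitted curve at half-maximal effect; 0% = vehicle wells and -100% = peptide control; nearly all actives have a fitted effect of over 45% in size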
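AMA1 (3D7) with his tag at 25 nM final met compounds first, then biotinylated RON2 peptide at 25 nM; detection used donor plus acceptor beads, 10 µg/mL apiece, read by AlphaScreen after 30 min at room temperature.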
Shiga inhibitor: Shiga toxin inhibition; inhibition, % at 38.7 µM; hit rate 9.2% among 290,000; AID 2315; Vero cells, Shiga toxin protein synthesis inhibition reporter; in the data active = inhibition mostly above about 28%, no sharp cut-off; inactive = mostly below about 43%; also: 0% is about no effect
CHX counter: affects cycloheximide protein synthesis inhibition readout, counter-screen | cell reporter, cycloheximide protein synthesis inhibition counterscreen | max response, % | hit rate 12% among 300,000 | AID 2314; in the data active = max response mostly above about 13%, no sharp cut-off; inactive = mostly below about 14%; also: read at 38.3 µM for the half of the compounds with a filed dose; 0% is about no effect
An asterisk follows results filed as active; [ ] = remark or other dose. Shown is part of a subset that was picked to be rich in hits. Unless noted, calls follow the shape of the dose curve; as a rule, active = well fitted curve in the direction sought with a large enough effect; inconclusive = small, poorly fitted or top-dose-only effect, or another doubt; inactive = no such curve, though single readings can be large; an effect the other way counts as inactive or inconclusive.

How did CCCCn1c(=O)c2ccccc2n2c(=S)[nH]nc12 do in these assays?
AmpC inh no detg: -47%; SARS PLpro yeast: 3%; AmpC detergent: 3%; AMA1-RON2 inh: 80%; Shiga inhibitor: -10; CHX counter: -5

What do the screens show for `O=C(COC(=O)c1ccc(O)cc1)NCCC1=CCCCC1`?
AmpC inh no detg: -6%[11.4 µM]; SARS PLpro yeast: 0%; AmpC detergent: inconclusive; AMA1-RON2 inh: -2%; Shiga inhibitor: 5; CHX counter: 8

Results for CCc1cccc(CC)c1NC(=O)COC(=O)c1cccc(S(=O)(=O)N2CCc3ccccc3C2)c1 ?
AmpC inh no detg: 18µM*; SARS PLpro yeast: 0%; AmpC detergent: -1%; AMA1-RON2 inh: 4%; Shiga inhibitor: 2; CHX counter: -1

How did O=C(Nc1ccccc1)Nc1ccc2ccccc2n1 do in these assays?
AmpC inh no detg: -30%; SARS PLpro yeast: 0%; AmpC detergent: inconclusive; AMA1-RON2 inh: -6%; Shiga inhibitor: 72; CHX counter: 16

How did O=C(NCCCCc1ccccc1)c1ccccc1Cl do in these assays?
AmpC inh no detg: -15%; SARS PLpro yeast: -9%; AmpC detergent: inconclusive; AMA1-RON2 inh: 26%; Shiga inhibitor: 58*; CHX counter: 24*

What do the screens show for `Cc1ccc2nc(-c3ccc(SCC(=O)Nc4nnc(C)s4)nc3)[nH]c2c1`?
AmpC inh no detg: -57%; SARS PLpro yeast: 8%; AmpC detergent: -6%; AMA1-RON2 inh: -12%; Shiga inhibitor: 51*; CHX counter: 69*

Results for CC(C)(C)NC(=O)CCn1nc(-c2ccc(Cl)cc2)c2ccccc2c1=O ?
AmpC inh no detg: 100%; SARS PLpro yeast: -2%; AmpC detergent: -5%; AMA1-RON2 inh: -4%; Shiga inhibitor: 11; CHX counter: -2

Results for CCN(CC)c1ccc(CNc2ccc3c(c2)ncn3CC)cc1 ?
AmpC inh no detg: 16%; SARS PLpro yeast: 2%; AmpC detergent: -4%; AMA1-RON2 inh: inconclusive; Shiga inhibitor: 17; CHX counter: 12

What do the screens show for `Cc1sc2nc(C(C)C)nc(SCC(=O)NC3CC3)c2c1C`?
AmpC inh no detg: -13%; SARS PLpro yeast: 0%; AmpC detergent: 14µM*; AMA1-RON2 inh: 5%; Shiga inhibitor: 24; CHX counter: -2

Results for Cc1cc(C)c2nc(N(CCCN(C)C)C(=O)c3ccc(S(=O)(=O)N4CCCCCC4)cc3)sc2c1 ?
AmpC inh no detg: 191%; SARS PLpro yeast: 3%; AmpC detergent: -5%; AMA1-RON2 inh: inconclusive

What do the screens show for `C/C(=N\N=C(N)N)c1cccc([N+](=O)[O-])c1`?
AmpC inh no detg: -32%; SARS PLpro yeast: -6%; AmpC detergent: 1%; AMA1-RON2 inh: -21%; Shiga inhibitor: -2; CHX counter: -5

Results for CCn1cnc2cc(NCc3ccc(Br)cc3)ccc21 ?
AmpC inh no detg: 4%; SARS PLpro yeast: -2%; AmpC detergent: 1%; AMA1-RON2 inh: inconclusive; Shiga inhibitor: 67*; CHX counter: 40*

Results for COc1ccc2c(c1)[nH]c1c(=O)n(/N=C/c3ccc(OC)c(CN4CCCCC4)c3)cnc12 ?
AmpC inh no detg: 0%; SARS PLpro yeast: 0%; AmpC detergent: -1%; AMA1-RON2 inh: 5%; Shiga inhibitor: -9; CHX counter: -1

What do the screens show for `CC(=O)NCCOc1nc(N(C)C)nc(N(C)C)n1`?
AmpC inh no detg: -10%; SARS PLpro yeast: -6%; AmpC detergent: 2%; AMA1-RON2 inh: 4%; Shiga inhibitor: -14; CHX counter: -1

How did C/C(=N\NC(=O)c1ccc([N+](=O)[O-])cc1Cl)c1ccccc1 do in these assays?
AmpC inh no detg: -29%; SARS PLpro yeast: -1%; AmpC detergent: 1%; AMA1-RON2 inh: 10%; Shiga inhibitor: 56*; CHX counter: 32*

What do the screens show for `CC(Sc1nnc(-c2ccccc2F)n1C)C(=O)NC1CCCCC1` (centres undefined)?
AmpC inh no detg: 3%; SARS PLpro yeast: -12%; AmpC detergent: -16%; AMA1-RON2 inh: 4%

What do the screens show for `COc1ccc(C2=CC(=O)C=CC2=O)cc1`?
AmpC inh no detg: 32µM*; SARS PLpro yeast: -5%; AmpC detergent: inconclusive; Shiga inhibitor: -2; CHX counter: 9.3*

Results for CCOc1cc(/C=C/c2ccc3cccc([N+](=O)[O-])c3n2)ccc1O ?
AmpC inh no detg: -36%; SARS PLpro yeast: -1%; AmpC detergent: -7%; AMA1-RON2 inh: inconclusive; Shiga inhibitor: 19; CHX counter: 13*

What do the screens show for `CC(C)c1ccc(NC(=O)C2CC3CCC2C3)cc1` (centres undefined)?
AmpC inh no detg: -32%; SARS PLpro yeast: -13%; AmpC detergent: -8%; AMA1-RON2 inh: 12%; Shiga inhibitor: 86*; CHX counter: 53*

How did Cc1occc1C(=O)NCCCCc1ccccc1 do in these assays?
AmpC inh no detg: -25%; SARS PLpro yeast: -23%; AmpC detergent: -2%; AMA1-RON2 inh: 11%; Shiga inhibitor: 55*; CHX counter: 23*

Results for CCOc1ccc(C(C)=O)cc1Cc1c(O)[nH]c(=S)[nH]c1=O ?
AmpC inh no detg: -19%; SARS PLpro yeast: 11%; AmpC detergent: 2%; AMA1-RON2 inh: 7%; Shiga inhibitor: -19; CHX counter: 0

How did Cc1cc(C)c(C#N)c(SCc2nnc(-c3ccccc3[N+](=O)[O-])o2)n1 do in these assays?
AmpC inh no detg: 2%; SARS PLpro yeast: 0%; AmpC detergent: -3%; AMA1-RON2 inh: -4%; Shiga inhibitor: 70*; CHX counter: 47*

What do the screens show for `Cc1ccc(S(=O)(=O)NCCSc2nnnn2-c2ccc(Cl)c(C(=O)O)c2)cc1`?
AmpC detergent: -4%

Results for Cc1ccc(-n2ncc3c(NCc4ccccc4)ncnc32)cc1C ?
AmpC detergent: -3%

How did CC(CN1CCOCC1)OC(=O)/C=C/c1ccccc1 (centres undefined) do in these assays?
AmpC inh no detg: -1%[2.29 µM]; SARS PLpro yeast: 0%; AmpC detergent: -1%; AMA1-RON2 inh: 0%; Shiga inhibitor: 84*; CHX counter: 44*

Results for CNC(=S)N1CCC(c2nc3ccccc3s2)CC1 ?
AmpC inh no detg: 64%; SARS PLpro yeast: 0%; AmpC detergent: -5%; AMA1-RON2 inh: 2%; Shiga inhibitor: 46; CHX counter: 28*

What do the screens show for `Cc1ccc2occ(CN3CCN(Cc4ccccc4)CC3)c(=O)c2c1`?
AmpC inh no detg: 0%; SARS PLpro yeast: -1%; AmpC detergent: -10%; Shiga inhibitor: 61*; CHX counter: 42*

What do the screens show for `COc1cccc(-n2cc(CN(C)C(=O)C3CCC(=O)N(C4CC4)C3)cn2)c1` (centres undefined)?
AMA1-RON2 inh: 2%
